Measured values published in ChEMBL document CHEMBL3988442, “University of Dundee, Small-Polar-MMV Screening Library” (2021).

biological target: AMP-activated protein kinase, AMPK (Homo sapiens) (UniProt P54646+O43741+P54619+Q9UGJ0+Q9Y478+Q13131+Q9UGI9); experiment: AMP-dependent Kinase enzyme assay. An in vitro enzyme assay that detects ADP turnover that is directly proportional to AMPK activity. This uses naive AMPK that is activated during the assay with MK-8722; assay type: functional; set-up: scale not given: direction of the effect not stated beside the values; conditions: 30 µM

Row | Compound | Percent Effect [%]
1 | CN(C)CC(=O)N1CCN(c2cc(N3CCCC3CO)ncn2)CC1 (centres undefined) | -7.31
2 | CC(C)c1noc(CN2CCN(C(=O)OC(C)(C)C)C(C)C2)n1 (centres undefined) | -3.51
3 | NC(=O)N1CCCCCC1C1CCN(c2nccc(C(F)(F)F)n2)CC1 (centres undefined) | -5.81
4 | COc1cc2c(cc1CNCc1ccnc(-n3cccn3)c1)OC(C)C2 (centres undefined) | -1.78
5 | CN(CCCC1CCCO1)C(=O)c1cccc(C#N)c1 (centres undefined) | 10.9
6 | O=C(Nc1cccc(N2CCCC2)c1)N[C@H](CCO)c1ccccc1 | -57.9
7 | COc1ccc2c(c1OC)Cc1c-2nc(N)c(C#N)c1C1CCOC1 (centres undefined) | 24.3
8 | CO[C@@H]1c2ccccc2C2(CCN(C(=O)CNS(C)(=O)=O)CC2)[C@H]1O | 19.3
9 | CS(=O)(=O)NCCN1CCSCC1c1ccc(Cl)cc1 (centres undefined) | 1.33
10 | O=S(=O)(NCc1cn2ccccc2n1)N1CCOCC1 | 9.32
11 | CCOCCCNCc1cc(O)c2cc(C)ccc2n1 | -9.04
12 | Cn1nc2c(c1NC(=O)c1ccc(Cl)s1)CCC2 | 0.899
13 | O=C(CCOc1ccc(Cl)cc1)NCCCn1cccn1 | -3.71
14 | Fc1ccc(C2CCCCN2Cc2cc(-c3ccccn3)no2)cc1 (centres undefined) | 7.03
15 | CCN(CC)C(=O)CS(=O)(=O)c1cc(OC)c(OC)cc1C | 3.6
16 | COC(=O)c1ccc(N2CCN(C(=O)CCCc3cn[nH]c3)CC2)cc1 | 6
17 | COCCC1CCCCN1C(=O)c1coc(COc2ccccc2F)n1 (centres undefined) | 12.2
18 | CCOC(=O)CC1(Nc2nc(C)nc3c2cnn3C)CCCCC1 | 14.9
19 | Cc1csc(C(C)(C)NCC(=O)N(C)Cc2ccc(C)o2)n1 | -7.36
